# Measurements reported in PubChem BioAssay (NCI).
# Several values for one entry are separate records, joined by “and”; a condition that tells them apart may be missing. Equal entries are not always repeated. The panel holds about 83,000 compounds, 20% with a hit somewhere; the sample as a whole holds those more often.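 Growth was measured after 48 h exposure to one concentration of compound in 96-well plates. Values under 10 count as active.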 Activity calls are given as the source filed them.
# Assays:
# Assay in all cases: NCI-60 one-dose screen, 48 h (100 = growth as untreated, 0 = no growth, -100 = all killed)
# HCT-15 colon = conditions: 10 µM
# HT29 colon = test system: HT29 colon
# SNB-75 CNS = test system: SNB-75 CNS
# SNB-19 CNS = test system: SNB-19 CNS
# U251 CNS = conditions: 10 µM unless noted
# PC-3 prostate = test system: PC-3 prostate
# SK-MEL-5 melanoma = test system: SK-MEL-5 melanoma
# UACC-62 melanoma = test system: UACC-62 melanoma
# LOX IMVI melanoma = conditions: 10 µM unless noted
# SK-MEL-28 melanoma = test system: SK-MEL-28 melanoma
# SK-MEL-2 melanoma = test system: SK-MEL-2 melanoma
# SN12C renal = test system: SN12C renal
# UO-31 renal = test system: UO-31 renal
# TK-10 renal = test system: TK-10 renal
# ACHN renal = test system: ACHN renal
# CAKI-1 renal = test system: CAKI-1 renal
# CCRF-CEM leukemia = test system: CCRF-CEM leukemia
# MOLT-4 leukemia = test system: MOLT-4 leukemia
# A498 renal = conditions: 10 µM
# EKVX NSCLC = conditions: 10 µM
structure (smiles),measurement,setting,value
Nc1c2ccccc2nc2ccccc12,growth,HCT-15 colon,5.79% (active) and 15.8% (inactive) and 26.5% (inactive)
same,growth,HT29 colon; 10 µM,-21.6% (active) and 20.8% (inactive) and 19.9% (inactive)
same,growth,SNB-75 CNS; 10 µM,33.1% (inactive) and 51.8% (inactive) and 89.3% (inactive)
same,growth,SNB-19 CNS; 10 µM,22.5% (inactive) and 39.8% (inactive)
same,growth,U251 CNS,6.74% (active) and 26.5% (inactive) and 34.7% (inactive)
same,growth,PC-3 prostate; 10 µM,23.7% (inactive) and 9.05% (active) and 41.1% (inactive)
same,growth,SK-MEL-5 melanoma; 10 µM unless noted,5.28% (active) and 19.7% (inactive) and 39.5% (inactive)
same,growth,UACC-62 melanoma; 10 µM,13.9% (inactive) and 36.3% (inactive) and 27.3% (inactive)
same,growth,LOX IMVI melanoma,-53.7% (active) and 14.9% (inactive) and 12.4% (inactive)
same,growth,SK-MEL-28 melanoma; 10 µM,18% (inactive) and 28.2% (inactive) and 82.1% (inactive)
same,growth,SK-MEL-2 melanoma; 10 µM,-33.8% (active) and 33.6% (inactive) and 51.8% (inactive)
same,growth,SN12C renal; 10 µM,12% (inactive) and 33.2% (inactive) and 33.5% (inactive)
same,growth,UO-31 renal; 10 µM,12.8% (inactive) and 11.1% (inactive) and 14.2% (inactive)
same,growth,TK-10 renal; 10 µM,-13.4% (active) and 48.2% (inactive)
same,growth,ACHN renal; 10 µM,16.9% (inactive) and 25.5% (inactive)
same,growth,CAKI-1 renal; 10 µM,-37.7% (active) and 19.8% (inactive) and 21.5% (inactive)
same,growth,CCRF-CEM leukemia; 10 µM,35.3% (inactive) and 20.5% (inactive) and 50.7% (inactive)
same,growth,MOLT-4 leukemia; 10 µM,8.47% (active) and 10.2% (inactive) and 12.6% (inactive)
O=[N+]([O-])C1=C(c2ccccc2)SC=C(c2ccccc2)S1,growth,HT29 colon; 10 µM,69.8% (inactive)
same,growth,SNB-75 CNS; 10 µM,92.7% (inactive)
same,growth,SNB-19 CNS; 10 µM,78.3% (inactive)
same,growth,U251 CNS,51.5% (inactive)
same,growth,PC-3 prostate; 10 µM,62% (inactive)
same,growth,SK-MEL-5 melanoma; 10 µM unless noted,87% (inactive)
same,growth,UACC-62 melanoma; 10 µM,54.5% (inactive)
same,growth,LOX IMVI melanoma,4.56% (active)
same,growth,SK-MEL-28 melanoma; 10 µM,88.2% (inactive)
same,growth,SK-MEL-2 melanoma; 10 µM,88.3% (inactive)
same,growth,SN12C renal; 10 µM,73.7% (inactive)
same,growth,UO-31 renal; 10 µM,71.6% (inactive)
same,growth,TK-10 renal; 10 µM,104% (inactive)
same,growth,ACHN renal; 10 µM,83.5% (inactive)
same,growth,CAKI-1 renal; 10 µM,85.5% (inactive)
same,growth,A498 renal,84% (inactive)
same,growth,CCRF-CEM leukemia; 10 µM,14.8% (inactive)
same,growth,MOLT-4 leukemia; 10 µM,26.4% (inactive)
CC1=CC(C)=Nc2ccc(Cl)cc2N1,growth,HCT-15 colon,113% (inactive)
same,growth,HT29 colon; 10 µM,119% (inactive)
same,growth,SNB-75 CNS; 10 µM,90.4% (inactive)
same,growth,SNB-19 CNS; 10 µM,106% (inactive)
same,growth,U251 CNS,101% (inactive)
same,growth,PC-3 prostate; 10 µM,91.9% (inactive)
same,growth,UACC-62 melanoma; 10 µM,103% (inactive)
same,growth,LOX IMVI melanoma,91.4% (inactive)
same,growth,SK-MEL-28 melanoma; 10 µM,124% (inactive)
same,growth,SK-MEL-2 melanoma; 10 µM,109% (inactive)
same,growth,SN12C renal; 10 µM,104% (inactive)
same,growth,UO-31 renal; 10 µM,85.9% (inactive)
same,growth,TK-10 renal; 10 µM,117% (inactive)
same,growth,ACHN renal; 10 µM,105% (inactive)
same,growth,CAKI-1 renal; 10 µM,89.8% (inactive)
same,growth,CCRF-CEM leukemia; 10 µM,93.9% (inactive)
same,growth,MOLT-4 leukemia; 10 µM,97.5% (inactive)
OCC(O)C(O)C(O)C(/C=N/Nc1ccccc1)=N/Nc1ccccc1 (stereo unspecified),growth,HCT-15 colon,75% (inactive)
same,growth,HT29 colon; 10 µM,93.2% (inactive)
same,growth,SNB-75 CNS; 10 µM,66.3% (inactive)
same,growth,SNB-19 CNS; 10 µM,97.4% (inactive)
same,growth,U251 CNS,90.9% (inactive)
same,growth,PC-3 prostate; 10 µM,72.6% (inactive)
same,growth,SK-MEL-5 melanoma; 10 µM unless noted,86.8% (inactive)
same,growth,UACC-62 melanoma; 10 µM,43.6% (inactive)
same,growth,LOX IMVI melanoma,51.8% (inactive)
same,growth,SK-MEL-28 melanoma; 10 µM,103% (inactive)
same,growth,SK-MEL-2 melanoma; 10 µM,121% (inactive)
same,growth,SN12C renal; 10 µM,95.9% (inactive)
same,growth,UO-31 renal; 10 µM,61.1% (inactive)
same,growth,TK-10 renal; 10 µM,91.8% (inactive)
same,growth,ACHN renal; 10 µM,67.5% (inactive)
same,growth,CAKI-1 renal; 10 µM,78% (inactive)
same,growth,CCRF-CEM leukemia; 10 µM,75.4% (inactive)
same,growth,MOLT-4 leukemia; 10 µM,101% (inactive)
Nc1ccc2cc3ccc(N)cc3nc2c1,growth,HCT-15 colon,105% (inactive) and 15.3% (inactive)
same,growth,HT29 colon; 10 µM,105% (inactive) and 4.36% (active)
same,growth,SNB-75 CNS; 10 µM,101% (inactive)
same,growth,SNB-19 CNS; 10 µM,108% (inactive) and 30.4% (inactive)
same,growth,U251 CNS,104% (inactive) and 8.67% (active)
same,growth,PC-3 prostate; 10 µM,94.5% (inactive) and 14.4% (inactive)
same,growth,SK-MEL-5 melanoma; 10 µM unless noted,105% (inactive) and -3.97% (active)
same,growth,UACC-62 melanoma; 10 µM,109% (inactive) and -35.5% (active)
same,growth,LOX IMVI melanoma,105% (inactive) and -30.1% (active)
same,growth,SK-MEL-28 melanoma; 10 µM,108% (inactive) and -6.93% (active)
same,growth,SK-MEL-2 melanoma; 10 µM,-26.2% (active)
same,growth,EKVX NSCLC,88.3% (inactive) and 25.2% (inactive)
same,growth,SN12C renal; 10 µM,86.2% (inactive) and 9.16% (active)
same,growth,UO-31 renal; 10 µM,86.3% (inactive) and -14.7% (active)
same,growth,TK-10 renal; 10 µM,120% (inactive) and 25.8% (inactive)
same,growth,ACHN renal; 10 µM,108% (inactive) and 1.69% (active)
same,growth,CAKI-1 renal; 10 µM,87.8% (inactive) and 4.44% (active)
same,growth,A498 renal,85.6% (inactive) and 1.64% (active)
same,growth,CCRF-CEM leukemia; 10 µM,6.51% (active)
same,growth,MOLT-4 leukemia; 10 µM,90% (inactive) and 8.01% (active)
O=c1ccn(C2CC(O)C(COC(c3ccccc3)(c3ccccc3)c3ccccc3)O2)c(=O)[nH]1 (stereo unspecified),growth,HT29 colon; 10 µM,86% (inactive)
same,growth,HT29 colon; 100 µM,33.1% (inactive)
same,growth,SNB-75 CNS; 10 µM,83.2% (inactive)
same,growth,SNB-75 CNS; 100 µM,57.8% (inactive)
same,growth,SNB-19 CNS; 10 µM,98.2% (inactive)
same,growth,SNB-19 CNS; 100 µM,69.8% (inactive)
same,growth,U251 CNS,55.5% [100 µM] (inactive)
same,growth,PC-3 prostate; 10 µM,59.5% (inactive)
same,growth,PC-3 prostate; 100 µM,15% (inactive)
same,growth,SK-MEL-5 melanoma; 10 µM,93.3% (inactive)
same,growth,SK-MEL-5 melanoma; 100 µM,32.2% (inactive)
same,growth,UACC-62 melanoma; 10 µM,82.6% (inactive)
same,growth,UACC-62 melanoma; 100 µM,29.8% (inactive)
same,growth,LOX IMVI melanoma,79.2% (inactive)
same,growth,SK-MEL-28 melanoma; 10 µM,118% (inactive)
same,growth,SK-MEL-28 melanoma; 100 µM,45.6% (inactive)
same,growth,SK-MEL-2 melanoma; 100 µM,26% (inactive)
same,growth,SN12C renal; 10 µM,95.9% (inactive)
same,growth,SN12C renal; 100 µM,38.8% (inactive)
same,growth,UO-31 renal; 10 µM,54.6% (inactive)
same,growth,UO-31 renal; 100 µM,37.1% (inactive)
same,growth,TK-10 renal; 10 µM,95.4% (inactive)
same,growth,TK-10 renal; 100 µM,87.8% (inactive)
same,growth,ACHN renal; 10 µM,86.4% (inactive)
same,growth,ACHN renal; 100 µM,56.9% (inactive)
same,growth,CAKI-1 renal; 10 µM,127% (inactive)
same,growth,CAKI-1 renal; 100 µM,30.3% (inactive)
same,growth,CCRF-CEM leukemia; 100 µM,45.5% (inactive)
same,growth,MOLT-4 leukemia; 10 µM,67.1% (inactive)
same,growth,MOLT-4 leukemia; 100 µM,9.6% (active)
